In PubChem BioAssay (NCI):
Several values for one entry are separate records, joined by “and”; a condition that tells them apart may be missing. Identical values can stand only once. Compounds without any hit were thinned out: in the full panel of roughly 83,000, 20% have a hit.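 Plates (96-well) were seeded with cells, treated with compound at one concentration, and incubated for 48 hours before percent growth was determined.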 Values without a mark were called inactive. Activity calls are given as the source filed them. The calls were made as follows: active = growth percent below 10; inactive = the rest.

These molecules were tested on MDA-MB-468 breast (assay: NCI-60 one-dose screen, 48 h (100 = growth as untreated, 0 = no growth, -100 = all killed)). Conditions: 10 µM unless noted.

Structure (SMILES)	growth
Cc1ccccc1Nc1nc(SC(C)C)nc(-c2ccccc2)c1C#N	74.8%
C=CCn1c(SCC(=O)Nc2ccc(C(=O)/C=C/c3cc(OC)c(OC)c(OC)c3)cc2)nnc1-c1cc(-c2ccc(S(C)(=O)=O)cc2)nc2ccccc12	88.8%
Nc1nc(Nc2ccccc2SSc2ccccc2Nc2nc(N)nc(-c3ccc(I)cc3)n2)nc(-c2ccc(I)cc2)n1	109%
O=C(CSc1nnc(-c2cc(-c3ccccc3)nc3ccccc23)o1)c1ccc(Br)cc1	103%
O=C(NCCNc1cc(-c2cn(-c3ccccc3)nc2-c2cccc(O)c2)ccn1)Nc1ccc(Cl)c(C(F)(F)F)c1	17.5%
CCN(CC)c1ccc(/C=N/NC(=O)C[N+](C)(C)C)cc1	112%
CC[C@@]12C=CCN3CC[C@]4(c5cc(NC(=O)COc6cc(OCC(=O)Nc7cc8c(cc7OC)N(C)[C@H]7[C@@](O)(C(=O)OC)[C@H](OC(C)=O)[C@]9(CC)C=CCN%10CC[C@]87[C@@H]%109)cc7oc(-c8ccccc8)cc(=O)c67)c(OC)cc5N(C)[C@@H]4[C@](O)(C(=O)OC)[C@H]1OC(C)=O)[C@H]32	72%
O=[N+]([O-])c1ccccc1N(S(=O)(=O)c1ccccc1)S(=O)(=O)c1ccccc1	106% and 90%
COC(/C=C/c1ccc([N+](=O)[O-])cc1)OC	73.4%
NCCCN1CCCC1=O	116%
O=C(N/N=C\c1cc(Br)ccc1O)c1ccncc1	24%
NC(=O)CC1C=CCC1 (centres undefined)	111%
Cc1cc(-c2ccc(N=Nc3ccc4c(S(=O)(=O)O)cc(S(=O)(=O)O)c(N)c4c3O)c(C)c2)ccc1N=Nc1ccc2c(S(=O)(=O)O)cc(S(=O)(=O)O)c(N)c2c1O	98.2%
C#CCOc1cccc(-c2nc(N)nc(Nc3ccccc3SSc3ccccc3Nc3nc(N)nc(-c4cccc(OCC#C)c4)n3)n2)c1	73%
CCOc1ccc(C(=O)O)cc1	83.4%
CC1CCN(S(=O)(=O)c2ccc(S(=O)(=O)N3CCCC(c4nc5c(nnn5Cc5cccc(Cl)c5)c(=O)[nH]4)C3)cc2)CC1 (centres undefined)	27.7%
CN(C)CCCNC1=C(Cl)C(=O)c2ccccc2C1=O	-8.11% (active) and -54.1% (active)

Structure (SMILES)	growth
Cc1cccc2c(=O)c3c(sc12)c(NCc1ccccc1)nc1ccccc13	-12.7% (active)
CCOC(=O)CN1CCC(C(=O)OCC)CC1	114%
COc1ccc(N2C(=O)CC(c3cc(OC)c(OC)c(OC)c3)C3C2=NC(=O)N3C)cc1 (centres undefined)	98.9%
CC/C(=C(/c1ccc(OCCN(C)C)cc1)c1ccc(OC(=O)CCCCCCCCC(=O)c2c(C)[nH]c(/C=C3\N=C(c4ccc[nH]4)C=C3OC)c2C)cc1)c1ccccc1	53.4%
COc1ccc(/C=C2/C(=O)ON=C2C)cc1	103%
O=c1c2ccccc2sc2c(NCCCNCCO)nc3ccccc3c12	-57.3% (active)
O=C1/C(=C/c2cccc(Br)c2)COc2ccc(O)cc21	53.1%
FC(F)(F)c1ccc2nc(-c3nc(-c4ccccc4)n4ccccc34)[nH]c2c1	83.4%
CC(=Nc1ccccc1)C1=C(O)C(Cc2ccc(O)cc2)NC1=O (centres undefined)	17.6%
CN(C)c1ccc([C@@H](C(=O)Nc2cccc([N+](=O)[O-])c2)N(C(=O)c2cc3ccccc3[nH]2)c2cccc([N+](=O)[O-])c2)cc1	97.8%
COc1ccc(CNc2c3ccccc3nc3ccccc23)c(OC)c1	4.83% (active)
CCN(CC)CCOc1ccc(-c2nc3cc(Cl)ccc3s2)cc1	-17% (active)
c1ccc(-c2nnc(-c3c[nH]c4ncccc34)s2)cc1	79.9%
COc1cc(OC)c(NC(=O)n2ncc3cc(Nc4ncnc5ccccc45)ccc32)cc1Cl	-5.26% (active)
C=C(C)[C@@H]1CC[C@]2(C(=O)NC3CCCCC3)CC[C@]3(C)[C@H](CC[C@@H]4[C@@]5(C)CCC(=O)C(C)(C)[C@@H]5CC[C@]43C)[C@@H]12	83.5%
C#C[C@@]1(O)[C@@H](CO)O[C@@H](n2cc(F)c3c(N)ncnc32)[C@@H]1O	-46.2% (active)
CCN(CC)c1ccc(CN(CC(=O)c2ccc(Cl)c(Cl)c2)Cc2ccccc2)cc1	91.9%
